Here are results for 13 compounds from the supplement of paper PMC6992640.

Molecules are shown by their SMILES.

One experiment has as its system HCI01 (cells of a triple-negative basal-like breast cancer xenograft). The experiment in a line: cell viability of combination (% of vehicle); higher = less cytotoxic. The note with it: 1 µM; 72 h; partner dose: 10 nM. Here is the method: (§1)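 PDX cells were treated for 72 h with each drug at 1 µM plus afatinib (10 nM; 1 µM for WHIM30). Luciferase viability is expressed as percent of vehicle.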
In another experiment the test system is WHIM2 (cells of a triple-negative basal-like breast cancer xenograft). The experiment is described as above. The note with it: 1 µM; 72 h; partner dose: 10 nM. Here is the method: as §1

As to `CCN(CC)CCNC(=O)c1c(C)[nH]c(C=C2C(=O)Nc3ccc(F)cc32)c1C` [Sunitinib] + CN(C)C/C=C/C(=O)Nc1cc2c(Nc3ccc(F)c(Cl)c3)ncnc2cc1O[C@H]1CCOC1 [Afatinib], the “cell viability of combination” value was determined as 38.8 in the experiment with HCI01 and 25.7 in the experiment on WHIM2.

For `Clc1ccc(CSC(Cn2ccnc2)c2ccc(Cl)cc2Cl)cc1.O=[N+]([O-])O` (stereo unspecified) [Sulconazole Nitrate] + CN(C)C/C=C/C(=O)Nc1cc2c(Nc3ccc(F)c(Cl)c3)ncnc2cc1O[C@H]1CCOC1 [Afatinib], the “cell viability of combination” value in the experiment with HCI01 was 62.8; in the experiment on WHIM2 it was 49.5.

`C=C1C(=CC=C2CCCC3(C)C2CCC3C(C)CCCC(C)C)CC(O)CC1O` (stereo unspecified) [Alfacalcidol] + CN(C)C/C=C/C(=O)Nc1cc2c(Nc3ccc(F)c(Cl)c3)ncnc2cc1O[C@H]1CCOC1 [Afatinib]: the “cell viability of combination” value came to 42.1 in the experiment on HCI01 and 34.4 in the experiment on WHIM2.

For `Cl.Cl.Fc1ccc(C(c2ccc(F)cc2)N2CCN(CC=Cc3ccccc3)CC2)cc1` [Flunarizine 2HCl] + CN(C)C/C=C/C(=O)Nc1cc2c(Nc3ccc(F)c(Cl)c3)ncnc2cc1O[C@H]1CCOC1 [Afatinib], the “cell viability of combination” value came out at 63.3 with HCI01 and 50.6 in the experiment on WHIM2.

For the compound `CN(C)c1ccc(C(=C2C=CC(=[N+](C)C)C=C2)c2ccc(N(C)C)cc2)cc1.[Cl-]` [Crystal Violet] + CN(C)C/C=C/C(=O)Nc1cc2c(Nc3ccc(F)c(Cl)c3)ncnc2cc1O[C@H]1CCOC1 [Afatinib], the “cell viability of combination” value in the experiment on HCI01 came to 45; in the experiment with WHIM2 it was 28.4.

Turning to `Br.Cc1ccc(Sc2ccccc2N2CCNCC2)c(C)c1` + CN(C)C/C=C/C(=O)Nc1cc2c(Nc3ccc(F)c(Cl)c3)ncnc2cc1O[C@H]1CCOC1 [Afatinib], the “cell viability of combination” value in the experiment on HCI01 was 49.7; with WHIM2 it was 46.7.

For the compound `Nc1c(CC(=O)[O-])cccc1C(=O)c1ccccc1.O.[Na+]` [Amfenac Sodium Monohydrate] + CN(C)C/C=C/C(=O)Nc1cc2c(Nc3ccc(F)c(Cl)c3)ncnc2cc1O[C@H]1CCOC1 [Afatinib], the “cell viability of combination” value turned out to be 54.7 in the experiment with HCI01 and 47.6 in the experiment with WHIM2.

In the case of `CCCCCOc1ccc(-c2ccc(-c3ccc(C(=O)N[C@H]4C[C@@H](O)[C@@H](O)NC(=O)[C@@H]5[C@@H](O)[C@@H](C)CN5C(=O)[C@H]([C@@H](C)O)NC(=O)[C@H]([C@H](O)[C@@H](O)c5ccc(O)cc5)NC(=O)[C@@H]5C[C@@H](O)CN5C(=O)[C@H]([C@@H](C)O)NC4=O)cc3)cc2)cc1` [Anidulafungin] + CN(C)C/C=C/C(=O)Nc1cc2c(Nc3ccc(F)c(Cl)c3)ncnc2cc1O[C@H]1CCOC1 [Afatinib], the “cell viability of combination” value came out at 55.5 with HCI01 and 43 in the experiment on WHIM2.

With `COc1ccccc1OCCNCC(O)COc1cccc2[nH]c3ccccc3c12` (stereo unspecified) [Carvedilol] + CN(C)C/C=C/C(=O)Nc1cc2c(Nc3ccc(F)c(Cl)c3)ncnc2cc1O[C@H]1CCOC1 [Afatinib], the “cell viability of combination” value turned out to be 48.7 in the experiment with HCI01 and 41.1 in the experiment with WHIM2.

Consider `O=C(O)c1cc(O)c(O)c(O)c1` [Gallic acid] + CN(C)C/C=C/C(=O)Nc1cc2c(Nc3ccc(F)c(Cl)c3)ncnc2cc1O[C@H]1CCOC1 [Afatinib], for which the “cell viability of combination” value with HCI01 was 51.4; with WHIM2 it was 46.3.

With `Cc1nc(Nc2ncc(C(=O)Nc3c(C)cccc3Cl)s2)cc(N2CCN(CCO)CC2)n1` + CN(C)C/C=C/C(=O)Nc1cc2c(Nc3ccc(F)c(Cl)c3)ncnc2cc1O[C@H]1CCOC1 [Afatinib], the “cell viability of combination” value amounted to 41.5 with HCI01 and 30.8 in the experiment with WHIM2.

On to `Clc1ccc(COC(Cn2ccnc2)c2ccc(Cl)cc2Cl)cc1.O=[N+]([O-])O` (stereo unspecified) [Econazole nitrate] + CN(C)C/C=C/C(=O)Nc1cc2c(Nc3ccc(F)c(Cl)c3)ncnc2cc1O[C@H]1CCOC1 [Afatinib], for which the “cell viability of combination” value in the experiment on HCI01 and in the experiment with WHIM2 was 55.8 throughout.

As to `CO[C@H]1C[C@@H]2CC[C@@H](C)[C@@](O)(O2)C(=O)C(=O)N2CCCC[C@H]2C(=O)O[C@H]([C@H](C)C[C@@H]2CC[C@@H](O)[C@H](OC)C2)CC(=O)[C@H](C)/C=C(\C)[C@@H](O)[C@@H](OC)C(=O)[C@H](C)C[C@H](C)/C=C/C=C/C=C/1C` [Rapamycin (Sirolimus)] + CN(C)C/C=C/C(=O)Nc1cc2c(Nc3ccc(F)c(Cl)c3)ncnc2cc1O[C@H]1CCOC1 [Afatinib], the “cell viability of combination” value in the experiment with HCI01 was determined as 51; with WHIM2, 39.3.
